High-throughput results: PubChem, National Center for Advancing Translational Sciences (NCATS)
Most compounds without a hit are left out; they make up all but 19% or so of the library.
HT1080-NT tox = qHTS for induction of synthetic lethality in tumor cells producing 2HG: qHTS for the HT-1080-NT fibrosarcoma cell line | HT-1080-NT fibrosarcoma viability, CellTiter-Glo ATP luminescence, 48 h | Potency, µM (top dose mostly 46.1 µM), for inactives: top-dose activity, negative = less viability, actives largely listed as cytotoxic | actives 1.6% (n = 360,000) | AID 686970, 2013;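 also: NT is the 2HG producing partner of a matched IDH1 knockdown line; potency is read from the fitted curve at half-maximal effect; 0% = DMSO-treated cells and -100% = media-only wells without cells; nearly all actives have a fitted effect of over 55% in size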
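Viability of the 2HG-overproducing fibrosarcoma line after 48 hours of compound exposure at 37 degrees C was determined by luminescence with CellTiter-Glo, and concentration-effect curves were then fitted and categorized.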
ELG1 DNA repair = qHTS screen for small molecules that inhibit ELG1-dependent DNA repair in human embryonic kidney (HEK293T) cells expressing luciferase-tagged ELG1 | HEK293T ELG1-luciferase reporter, luminescence, 16 h; DNA damage induced by 5-fluorouridine | Potency, µM (doses to about 46.1 µM), for inactives: top-dose activity change, negative = inhibition, most hits filed as inhibitors | actives 2.3% (n = 330,000) | AID 504467, 2011; also: potency is read from the fitted curve at half-maximal effect; nearly all actives have a fitted effect of over 55% in size
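HEK293T cells expressing luciferase-tagged ELG1 (2,000/well) received 5-Fluorouridine plus compound or DMSO for 16 hr at 37 °C. Luciferase was read by ONE-Glo luminescence after 30 min at room temperature.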
TDP1 cell noCPT = qHTS for Inhibitors of human tyrosyl-DNA phosphodiesterase 1 (TDP1): qHTS in cells in absence of CPT | DT40 Tdp1-/- hTDP1 cells, no CPT, ATP luminescence, 48 h | Potency, µM (series often up to 46.2 µM), for inactives: top-dose activity change, negative = growth inhibition, usual class: inhibitors | actives 15% (n = 420,000) | AID 686978, 2013; also: potency is read from the fitted curve at half-maximal effect; nearly all actives have a fitted effect of over 55% in size
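Readout: luminescence from CellTiter-Glo after 30 min in the dark at RT. Cells: DT40 Tdp1-/- with stable hTDP1, 400/well. Exposure: compounds alone, ≥48 hr, 37 °C.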
IL1B secr inh = qHTS for Inhibitors of Inflammasome Signaling: IL-1-beta AlphaLISA Primary Screen. THP-1 LPS/ATP IL-1B secretion, AlphaLISA, 16 h; active compounds read low. activity change, % at 57.5 µM. actives 4.7% (n = 360,000). AID 743279, 2014; in the data active = activity change below about -50%; inconclusive = mostly about -30% to -49%
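THP-1 cells pretreated 1 hr with compounds (up to 57.5 uM final), then stimulated with LPS (250 ng/mL final) plus ATP (1.25 mM final); secreted IL-1B measured by AlphaLISA after 16 hr, decreased signal indicating inhibition.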
TDP1 cell CPT = qHTS for Inhibitors of human tyrosyl-DNA phosphodiesterase 1 (TDP1): qHTS in cells in presence of CPT; chicken DT40 Tdp1-/-;hTDP1 cells + 20 nM CPT, ATP luminescence, 48 h; Potency, µM (titrated, usually from 46.2 µM), without a hit: at the highest dose activity change, negative = growth inhibition, actives largely listed as inhibitors; actives 12% (n = 420,000); AID 686979, 2013; also: potency is read from the fitted curve at half-maximal effect; nearly all actives have a fitted effect of over 55% in size
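Chicken DT40 Tdp1-/- cells complemented with human TDP1, 400 cells/well, exposed to compounds plus 20 nM camptothecin for at least 48 h at 37 C; viability read as ATP content by CellTiter-Glo luminescence.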
HT1080 IDH1KD tx = qHTS for induction of synthetic lethality in tumor cells producing 2HG: qHTS for the HT-1080-IDH1KD cell line. Potency, µM (series often up to 46.1 µM), without a hit: at the top dose activity, negative = toxicity, usual class: cytotoxic. actives 2% (n = 360,000). HT-1080 IDH1 knockdown viability, ATP luminescence, 48 h;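 also: potency is read from the fitted curve at half-maximal effect; 0% = DMSO wells and -100% = cell-free medium wells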
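After a 2 h attachment period, IDH1KD HT-1080 cells took pin-transferred compound for 48 h at 37 °C; ATP-based luminescence after 10 min room-temperature reagent incubation reported viability.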
Starred values were filed as active, the others as inactive; i = inactive; ? = inconclusive; . = not tested or not shown; [ ] = remark or other dose. Unless noted, calls follow the shape of the dose curve; as a rule, active = well fitted curve in the direction sought with a large enough effect; inconclusive = small, poorly fitted or top-dose-only effect, or another doubt; inactive = no such curve, though single readings can be large; an effect the other way counts as inactive or inconclusive. Unless noted, % is scaled to controls: 0 for no effect and ±100 for the full control effect.

SMILES	HT1080-NT tox	ELG1 DNA repair	TDP1 cell noCPT	IL1B secr inh	TDP1 cell CPT	HT1080 IDH1KD tx
COc1ccc(-c2n[nH]c(=S)n2/N=C/C=C\c2ccccc2OC)cc1	-16.5%	?	10.3µM*	32.4	23.1µM*	-15.2%
CCCCCCCCCCNC(=O)C(=O)Nc1ccccn1	6.4%	15.9%	?	24.8	-18.5%	2.8%[9.24 µM]
COc1cccc(-c2cnc(-c3ccncc3)nc2C2CCN(C(=O)Cc3csc(C)n3)CC2)c1	.	.	?	.	-1.8%[9.04 µM]	.
Cc1nn(C)c(Oc2ccc(Cl)cc2)c1C(=O)Nc1ccc(F)cc1F	8.7%	-7.3%	7.31µM*	-9.7	?	4.8%
CCc1n(CC(O)COCc2ccccc2)c2ccccc2[n+]1C (stereo unspecified)	-9.0%	1.1%	?	32.9	?	-4.7%
Cc1ccc(/C=C/C(=O)c2ccccc(=O)c2O)c(C)c1	20.6µM*	-26.6%	20.6µM*	-103.6*	14.6µM*	18.4µM*
O=C1c2ccccc2NC(c2cccc(O)c2)N1O (stereo unspecified)	10.3%	2.3%	14.7%	57.3	1.2%	11.2%
Cc1ccc(-c2c[n+]3c(n2-c2ccccc2)CCC3)cc1	?	2.31µM*	0.651µM*	-52.8*	1.16µM*	?
CCCNC(=O)Nc1ccc(C(F)(F)F)cc1	5.1%	?	-23.4%	?	?	12.2%
CC1C(=O)N(Cc2cn(CCC3OCCO3)nn2)CCS(=O)(=O)N1Cc1ccc(-c2cccc(CO)c2)cc1 (stereo unspecified)	3.8%	.	-4.6%	1.0	5.9%	1.8%
O=S(=O)(c1cccc(F)c1)N1CCN(c2ncnc3scc(-c4ccc(F)cc4)c23)CC1	4.2%	?	11.6µM*	-11.0	14.6µM*	-5.9%
CCOc1cc(/C=N/NC(=O)N/N=C/c2ccc(O)c(OCC)c2)ccc1O	1.84µM*	.	2.91µM*	?	2.59µM*	2.59µM*
CCN(CC)C(=O)[C@H]1C[C@H](CC(=O)NCc2cccc(C(F)(F)F)c2)C(=O)N2CCc3c([nH]c4cc(CCC(=O)N(C)C)ccc34)[C@]12C	6.9%	-9.8%	?	-21.3	?	3.1%
C=CCn1c(SCc2csc(-c3ccc(Cl)cc3)n2)nnc1-c1ccccc1OC	-19.2%	?	?	-29.2	23.1µM*	?
COCCOC1CCN(C(=O)C2CCC(=O)N(CCc3ccccc3)C2)CC1 (stereo unspecified)	-4.0%	6.8%	-8.6%	i	-11.6%	-4.0%
COc1cc2c(cc1OC)CN(C(=O)CCOc1ccccc1C)CC2	?	?	20.6µM*	36.5	?	?
COc1cccc(C(=O)N2CCc3c(C(=O)NC(C)c4ccco4)c(OC)cc(=O)n3CC2)c1OC (stereo unspecified)	.	.	1.5%	.	9.0%	.
CCC(CC)C(=O)N(C)c1c(C)nc2c(OCc3cc(Cl)cc(Cl)c3)cccn12	?	.	?	3.7	?	?
Cc1ccc(-c2noc(-c3ccccc3NC(=O)C3CC(=O)N(c4ccccc4C)C3)n2)cc1 (stereo unspecified)	.	.	23.1µM*	.	18.4µM*	.
COc1cccc(CNC(=O)Cn2ncc3c4ccccc4n(Cc4ccccc4)c3c2=O)c1	.	.	-28.1%	.	-17.1%	.
O=C(CN1CCCCC1)NCCNc1ccc(C(F)(F)F)cc1[N+](=O)[O-]	-7.0%	6.1%	?	-23.8	?	-4.6%
Nc1nonc1-c1nc2ccccc2n1CC(=O)Nc1cccc(Cl)c1Cl	.	.	5.8µM*	.	5.17µM*	.
CCNc1nc(NC(C)C)nc(Oc2ccc(=O)n(C)n2)n1	9.2%	?	13.3%	-5.7	5.8%	18.2%
Cc1cc(NC(=O)c2cnn3c(C(F)F)cc(-c4ccccc4)nc23)no1	-3.2%	8.2µM*	9.2µM*	-12.4	14.6µM*	6.3%
O=C(NCC1CCCO1)c1ccccc1-c1nc(-c2ccc(Cl)cc2)no1 (stereo unspecified)	-13.5%	?	18.4µM*	-27.4	18.4µM*	0.0%
SMILES	HT1080-NT tox	ELG1 DNA repair	TDP1 cell noCPT	IL1B secr inh	TDP1 cell CPT	HT1080 IDH1KD tx
O=C1CCn2c1c(O)c1ccccc1c2=O	-6.1%	.	-5.8%	3.4	-14.8%	-2.2%
COC(=O)c1cccc(NS(=O)(=O)c2ccc(OC)c(C(=O)N3CCOCC3)c2)c1C	2.8%	-2.5%	-2.1%	-3.8	-0.5%	6.4%
Cc1noc(C)c1CC(=O)N1CCCC(C(=O)c2ccc(C(C)(C)C)cc2)C1 (stereo unspecified)	1.2%	?	20.6µM*	14.9	20.6µM*	-2.2%
Cc1cccc(N2CCN(C(=O)c3ccc4c(c3)N(Cc3cccc(Cl)c3)C(=O)c3ccccc3S4=O)CC2)c1C (stereo unspecified)	.	.	5.17µM*	.	3.66µM*	.
CCOC(=O)CSC1=C(C#N)C(c2ccc(C)cc2)C2=C(CCCC2=O)N1 (stereo unspecified)	-3.1%	16.2%	-26.3%	30.1	-3.9%	1.2%
NS(=O)(=O)c1cccc(Nc2nc3ccccc3nc2NS(=O)(=O)c2ccc(Cl)cc2)c1	18.4µM*	-6.6%	-17.4%	?	-23.5%	20.6µM*
OC(CN1CCCC1)c1ccccc1 (stereo unspecified)	.	.	-28.2%	.	?	.
COc1cc(C(=O)NCC2CCCO2)ccc1OCc1ccccc1Cl (stereo unspecified)	-2.0%	?	?	0.0	-30.0%	-5.4%
O=C1NCCOC(=O)[C@H](Cc2ccc(F)cc2)C/C=C\C[C@@H]1CC(=O)N(CCO)Cc1ccccc1	3.3%	?	11.6µM*	5.1	13µM*	12.0%
Cc1cc(C)cc(OCC(=O)N2N=C(C(F)(F)F)CC2(O)C(C)(C)C)c1 (stereo unspecified)	18.4µM*	?	?	1.9	?	16.4µM*
COC(=O)c1sc2cccc(F)c2c1S(=O)(=O)NCc1ccc(Cl)cc1	.	.	10.6%	.	-0.1%	.
CN(C)c1ccc(C=Cc2nccc3ccccc23)cc1	?	.	?	-22.2	?	20.6µM*
Cc1nnc2ccc(-c3cccc(NS(=O)(=O)c4ccccc4[N+](=O)[O-])c3)nn12	?	?	14.6µM*	32.4	23.1µM*	?
